High-throughput results deposited in PubChem BioAssay by National Center for Advancing Translational Sciences (NCATS).
The list is not random: actives were taken first. Their share in the collection is about 21%.
Pf growth 96h: Primary qHTS for delayed death inhibitors of the malarial parasite plastid, 96 hour incubation; P. falciparum luciferase reporter growth, 96 h; Potency, µM (highest dose often 28.7 µM), without a hit: at the top dose activity change, negative = inhibition, usual class: inhibitors; hit rate 6.9% among 320,000; also: potency is read from the fitted curve at half-maximal effect; % is scaled to controls: 0 for no effect and ±100 for the full control effect
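P. falciparum expressing integrated firefly luciferase grown in erythrocytes (2% hematocrit, 0.05% parasitemia final) with compounds for 96 hours at 37 C, 5% CO2. Growth inhibition read as loss of luminescence after adding luciferase detection reagent.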
NS1 inh: qHTS Assay for Inhibitors of Influenza NS1 Protein Function | Potency, µM (doses to about 46.1 µM), inactives show top-dose activity, positive = more growth | hit rate 0.4% among 270,000 | AID 2326, 2010; calls by dose curve; also: potency is read from the fitted curve at half-maximal effect; actives are rising curves; nearly all actives have a fitted effect of over 50% in size
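Growth recovery, yeast-based: influenza A NS1 expressed in S. cerevisiae causes slow growth, and suppressors are detected by OD600. The parent strain without NS1 is used as positive control.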
Pf growth 48h: Primary qHTS for delayed death inhibitors of the malarial parasite plastid, 48 hour incubation. P. falciparum luciferase growth in erythrocytes, 48 h. Potency, µM (highest dose often 28.7 µM), inactives show at the top dose activity change, negative = inhibition, usual class: inhibitors. hit rate 5.9% among 310,000. AID 504832, 2011; also: potency is read from the fitted curve at half-maximal effect; % is scaled to controls: 0 for no effect and ±100 for the full control effect
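Read-out is firefly luciferase luminescence from an integrated reporter in P. falciparum, so falling signal marks reduced parasite growth. Infected erythrocytes were at 2% hematocrit and 0.1% parasitemia (final) in Albumax-supplemented RPMI 1640.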
Shiga toxin inh: A qHTS for Small Molecule Inhibitors of Shiga Toxin; inhibition, % at 38.7 µM; Vero cells, Shiga toxin protein synthesis inhibition reporter; hit rate 9.2% among 290,000; in the data active = inhibition mostly above about 28%, no sharp cut-off; inactive = mostly below about 43%; also: 0% is about no effect
CHX counter: Cycloheximide Counterscreen for Small Molecule Inhibitors of Shiga Toxin; cell reporter, cycloheximide protein synthesis inhibition counterscreen; max response, %; hit rate 12% among 300,000; in the data active = max response mostly above about 13%, no sharp cut-off; inactive = mostly below about 14%; also: read at 38.3 µM for the half of the compounds with a filed dose; 0% is about no effect
Sm TGR inh: qHTS Assay for the Inhibitors of Schistosoma Mansoni Peroxiredoxins; purified TGR, DTNB reduction, TNB absorbance 405 nm; Potency, µM (highest dose often 114 µM), without a hit: at the highest dose activity change, negative = inhibition, most hits filed as inhibitors; hit rate 3% among 360,000; AID 485364, 2010; also: potency is read from the fitted curve at half-maximal effect; % is scaled to controls: 0 for no effect and ±100 for the full control effect; nearly all actives have a fitted effect of over 60% in size
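Kinetic colorimetric format: TGR-catalysed, NADPH-driven DTNB reduction monitored via TNB absorbance. Enzyme dispensed at 20 nM; compound exposure 15 min at room temperature before reaction start.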
The depositor's hits bear a star; u = inconclusive; x = no result shown; + = active, no number. Unless noted, calls follow the shape of the dose curve; as a rule, active = well fitted curve in the direction sought with a large enough effect; inconclusive = small, poorly fitted or top-dose-only effect, or another doubt; inactive = no such curve, though single readings can be large; an effect the other way counts as inactive or inconclusive.

SMILES	Pf growth 96h	NS1 inh	Pf growth 48h	Shiga toxin inh	CHX counter	Sm TGR inh
COc1ccc(CC(=O)c2cc(OC)c(OC)cc2CC(=O)O)cc1OC	x	13.3%	-4.7%	38.1	-2.5	0.0%
Cc1cc(C(=O)Nc2sc3c(c2C#N)CCCCC3)cs1	3.0%	-3.2%	256.7%	60.0*	28.8*	-12.7%
CC(C)(C)c1ccc(OCC(=O)NNC(=O)c2cccnc2)cc1	76.0%	0.5%	-29.5%	14.0	-1.6	18.8%
CCn1cnnc1SCC(=O)c1c(N)n(C2CC2)c(=O)[nH]c1=O	u	x	-11.6%	x	x	-6.8%
Cc1ccc(NC(=O)/C=C/c2ccc([N+](=O)[O-])s2)cc1	u	-13.6%	u	+	25.6*	-4.9%
O=C(NCC(c1ccco1)N1CCN(c2ccccc2)CC1)C(=O)NC1CCCCC1 (stereo not given)	7.3%	x	0.8%	x	x	-0.8%
Cc1nn(C(C)C(=O)O)c(=O)c2ccccc12 (stereo not given)	9.28µM*	-2.3%	28.8%	-7.3	5.7	20.7%
CCN(CC)c1ccc(NC(=O)CSc2nc3ccccc3c(=O)n2-c2cc(S(=O)(=O)N(C)C)ccc2C)cc1	u	u	8.28µM*	-4.1	1.0	-7.1%
Cc1ccc(S(=O)(=O)CCC(=O)Nc2cccc([N+](=O)[O-])c2)cc1	6.4%	x	-17.3%	-11.9	-3.0	u
O=C1SC(SCc2ccccc2)=N/C1=C\c1ccco1	x	-3.6%	7.8%	47.7*	23.5	u
COc1ccc(S(=O)(=O)N(CC(=O)NC2CCCCC2)c2ccc(F)cc2)cc1	7.38µM*	-9.1%	33.4%	9.2	-0.6	3.1%
CCN(CC)S(=O)(=O)c1ccc2nc(CCl)[nH]c2c1	15.8%	x	-1.1%	4.6	0.8	39.8µM*
Cn1c(SCC(=O)C(C)(C)C)nnc1-c1cccnc1	u	-0.7%	15.5%	2.7	-2.1	0.0%
COc1cccc(C(=O)C2CCCN(C(=O)c3cccc(C#CC(C)(C)O)c3)C2)c1 (stereo not given)	11.7µM*	-4.8%	u	49.7	11.7	x
CCOc1ccc(CCNC(=O)CN2C(=O)COc3ccc(S(=O)(=O)N4CCOCC4)cc32)cc1	u	-15.2%	9.5%	-3.7	1.8	4.7%
Cc1ccc(N=Cc2ccc(N(C)C)cc2)cc1	15.2%	-80.9%	60.3%	-11.5	7.4	-8.1%
CS(=O)(=O)N1CCN(C(=O)COc2ccc3ccccc3c2)CC1	16.6%	2.7%	2.08µM*	6.6	-2.9	26.5%
CCc1ccc(OCC(=O)Nc2cc(-c3ccc(C)cc3)no2)cc1	x	x	x	x	x	-4.3%
N#C/C(=C\c1ccc(OCC(N)=O)cc1)C(=O)NC1CC1	0.0%	-4.0%	20.9%	11.3	17.4	-18.6%
C#CCn1c(/C=C/c2ccc(Cl)cc2)nc2ccccc21	x	x	x	x	x	-2.1%
CN(C)CCCNc1cc(C(C)(C)C)nc2c(-c3ccccc3)cnn12	u	-2.2%	31.7%	61.4*	46.7*	-2.1%
COc1cc(OC)cc(N(C(=O)C2COc3ccccc3O2)C(C(=O)NC2CCCCC2)c2ccc(O)cc2)c1 (stereo not given)	7.38µM*	13.0%	13.1µM*	-3.3	-0.8	-7.0%
O=C(NC(=S)N1CCCCC1)C12CC3CC(CC(C3)C1)C2	u	5.4%	x	-6.3	-3.6	12.7%
O=C(CN1CCCC1)Nc1ccc(Br)cc1[N+](=O)[O-]	u	0.0%	41.3%	x	27.3*	0.1%
COCCN(C(=O)COC(=O)C1CCC(C(C)(C)C)CC1)c1c(N)n(Cc2ccccc2)c(=O)[nH]c1=O (stereo not given)	u	x	-25.4%	x	x	0.0%
SMILES	Pf growth 96h	NS1 inh	Pf growth 48h	Shiga toxin inh	CHX counter	Sm TGR inh
CCOC(=O)c1sc(NC(=O)c2ccc(C)s2)cc1C	0.0%	-19.6%	161.8%	68.5*	65.1*	-28.0%
COc1ccc(-c2c(-c3ccc(O)cc3O)n[nH]c2C)cc1OC	u	u	x	-20.0	3.5	12.6%
COc1ccc(OC)c(NC(=O)N2CCN(Cc3nc4ccc(C)cc4o3)CC2)c1	x	x	x	x	x	4.3%
Cc1cc(O)c(C(C[N+](=O)[O-])c2ccc(Cl)cc2Cl)c(=O)o1 (stereo not given)	x	-45.1%	-6.7%	12.8	-1.6	50.1µM*
CCOc1cc(N2CCOCC2)c(OCC)cc1NC(=O)Cc1cccc(OC)c1	u	-13.9%	u	-7.4	-3.9	-9.0%
CCC(=O)Nc1ccc(-c2ccc(N3CCC(C)CC3)nn2)cc1	u	-15.2%	37.1%	76.4*	28.7*	4.1%
